# This is one part of a sample in which the strongest signals are shown more often than they occur.
# Columns and labels:
# Experiment in all cases: glycan array binding signal (z-score within array); higher = stronger binding
# Conditions in all cases: glycan notation: IUPAC condensed, linker removed
# [1] = biological target: Gal(b1-4)GlcNAc(b1-3)Gal(b1-4)GlcNAc(b1-3)Gal(b1-4)GlcNAc(b1-3)Gal(b1-4)GlcNAc(b1-2)Man(a1-3)[Gal(b1-4)GlcNAc(b1-3)Gal(b1-4)GlcNAc(b1-3)Gal(b1-4)GlcNAc(b1-3)Gal(b1-4)GlcNAc(b1-2)Man(a1-6)]Man(b1-4)GlcNAc(b1-4)[Fuc(a1-6)]GlcNAc
# How it was run: (§1)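 Glycan array data were curated from 3228 arrays in the Consortium for Functional Glycomics database and kept only where the protein sequence was available. Glycan names were converted to IUPAC-condensed notation, and columns mapping to the same glycan were averaged. The binding signal is a within-array Z-score, averaged across arrays of the same protein sequence at different concentrations or buffers and across linkers. Negative Z-scores can be read as non-binding.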
# [2] = biological target: Gal(b1-4)GlcNAc(b1-3)Gal(b1-4)GlcNAc(b1-3)Gal(b1-4)GlcNAc(b1-3)Gal(b1-4)GlcNAc(b1-3)Gal(b1-4)GlcNAc(b1-2)Man(a1-3)[Gal(b1-4)GlcNAc(b1-3)Gal(b1-4)GlcNAc(b1-3)Gal(b1-4)GlcNAc(b1-3)Gal(b1-4)GlcNAc(b1-3)Gal(b1-4)GlcNAc(b1-2)Man(a1-6)]Man(b1-4)GlcNAc(b1-4)[Fuc(a1-6)]GlcNAc
# How it was run: as §1
# Gal(b1-6)Gal = biological target: Gal(b1-6)Gal
# How it was run: as §1
# Gal3S6S(b1-4)GlcNAc6S = biological target: Gal3S6S(b1-4)GlcNAc6S
# How it was run: as §1
# [3] = biological target: GalNAc(b1-3)Gal(a1-4)Gal(b1-4)GlcNAc
# How it was run: as §1
# [4] = biological target: GlcNAc(a1-4)Gal(b1-4)GalNAc
# How it was run: as §1
# [5] = biological target: GlcNAc(b1-2)Man(a1-3)[GlcNAc(b1-4)][GlcNAc(b1-2)Man(a1-6)]Man(b1-4)GlcNAc(b1-4)[Fuc(a1-6)]GlcNAc
# How it was run: as §1
# [6] = biological target: GlcNAc(b1-3)Gal(b1-4)GlcNAc(b1-3)Gal(b1-4)GlcNAc(b1-2)Man(a1-3)[GlcNAc(b1-3)Gal(b1-4)GlcNAc(b1-3)Gal(b1-4)GlcNAc(b1-2)Man(a1-6)]Man(b1-4)GlcNAc(b1-4)GlcNAc
# How it was run: as §1
# [7] = biological target: GlcNAc6S(b1-3)Gal(b1-4)GlcNAc
# How it was run: as §1
# Man(a1-2)Man(a1-3)Man = biological target: Man(a1-2)Man(a1-3)Man
# How it was run: as §1
# [8] = biological target: Man(a1-2)Man(a1-3)[Man(a1-6)]Man(a1-6)[Man(a1-2)Man(a1-3)]Man(b1-4)GlcNAc(b1-4)GlcNAc
# How it was run: as §1
# [9] = biological target: Man(a1-3)[Man(a1-6)]Man(b1-4)GlcNAc(b1-4)GlcNAc
# How it was run: as §1
# [10] = biological target: Neu5Ac(a2-3)Gal(b1-3)GalNAc
# How it was run: as §1
# [11] = biological target: Neu5Ac(a2-3)Gal(b1-3)GalNAc(b1-4)[Neu5Ac(a2-8)Neu5Ac(a2-3)]Gal(b1-4)Glc
# How it was run: as §1
# [12] = biological target: Neu5Ac(a2-3)Gal(b1-3)GlcNAc(b1-3)GalNAc
# How it was run: as §1
# [13] = biological target: Neu5Ac(a2-3)Gal(b1-4)GlcNAc(b1-3)Gal(b1-4)GlcNAc(b1-3)Gal(b1-4)GlcNAc
# How it was run: as §1
# [14] = biological target: Neu5Ac(a2-3)Gal(b1-4)GlcNAc(b1-3)Gal(b1-4)GlcNAc(b1-3)Gal(b1-4)GlcNAc(b1-2)Man(a1-3)[Neu5Ac(a2-3)Gal(b1-4)GlcNAc(b1-3)Gal(b1-4)GlcNAc(b1-3)Gal(b1-4)GlcNAc(b1-2)Man(a1-6)]GalNAc
# How it was run: as §1
# [15] = biological target: Neu5Ac(a2-3)Gal(b1-4)[Fuc(a1-3)]GlcNAc(b1-2)Man
# How it was run: as §1
# [16] = biological target: Neu5Ac(a2-3)[GalNAc(b1-4)]Gal(b1-4)Glc
# How it was run: as §1
# [17] = biological target: Neu5Ac(a2-6)Gal(b1-4)GlcNAc(b1-2)Man(a1-3)[Man(a1-6)]Man(b1-4)GlcNAc(b1-4)GlcNAc
# How it was run: as §1
# [18] = biological target: Neu5Ac(a2-6)Gal(b1-4)GlcNAc(b1-2)[Neu5Ac(a2-6)Gal(b1-4)GlcNAc(b1-4)]Man(a1-3)[GlcNAc(b1-4)][Neu5Ac(a2-6)Gal(b1-4)GlcNAc(b1-4)Man(a1-6)]Man(b1-4)GlcNAc(b1-4)GlcNAc
# How it was run: as §1
# [19] = biological target: Neu5Ac(a2-6)Gal(b1-4)GlcNAc(b1-3)Gal(b1-4)GlcNAc(b1-2)Man(a1-3)[Neu5Ac(a2-6)Gal(b1-4)GlcNAc(b1-3)Gal(b1-4)GlcNAc(b1-2)Man(a1-6)]GalNAc
# How it was run: as §1
# [20] = biological target: Neu5Ac(a2-6)Gal(b1-4)GlcNAc(b1-3)[Neu5Ac(a2-6)Gal(b1-4)GlcNAc(b1-6)]GalNAc
# How it was run: as §1
# [21] = biological target: Neu5Ac(a2-6)Gal(b1-4)GlcNAc(b1-6)[Gal(b1-3)]GalNAc
# How it was run: as §1
# [22] = biological target: Neu5Ac(a2-6)GalNAc(b1-4)GlcNAc
# How it was run: as §1
# [23] = biological target: Neu5Ac(a2-8)Neu5Ac(a2-3)[Gal(b1-3)GalNAc(b1-4)]Gal(b1-4)Glc
# How it was run: as §1
# [24] = biological target: Neu5Ac(a2-8)Neu5Gc(a2-3)Gal(b1-4)GlcNAc
# How it was run: as §1
binder,measurement,setting,value
PX14367A-bth-493-35-493 (Bacteroides thetaiotaomicron) (protein) VSSDQVAVAGNAERLFNGAWYNLFEYGTTYANIGYRALQCQDDMMASDVVSRPKYGFNSSYQFNDVAIPSDGRTSFAWYLIYKTIDNCNTAISIKGDSEELRQAQGQALALRAFCYLHLVQHYQFTYLKDKDAPCVPIYTEPTTSGTKPKGKSTVAQVYQQIFDDLNLAQDYLTNYVRKGDGQKFKPNTDVVNGLMARAYLLTGQWGEAAKAAEAARKGYSLMTTTAEYEGFNNISNKEWIWGSPQTLSQSDASYNFYYLDATYVGAYSSFMADPHLMDTFVKGDIRLPLFQWMREGYLGYKKFHMRSDDTADLVLMRSAEMYLIEAEAKVRDGVALDQAVAPLNTLRTARGVGNYDVTGKTKEQVIDEILMERRRELWGEGFGITDVLRNQKAVERMALSEDMQKTEVDCWQEGGSFAKRNPLGHWFLNFPDGKAFSANSSYYLYAIPEKEINANPNL,glycan array binding signal (z-score),[1],2.51
same,glycan array binding signal (z-score),[2],6.87
same,glycan array binding signal (z-score),Gal(b1-6)Gal,-0.332
same,glycan array binding signal (z-score),Gal3S6S(b1-4)GlcNAc6S,0.726
same,glycan array binding signal (z-score),[3],4.2
same,glycan array binding signal (z-score),[4],-0.551
same,glycan array binding signal (z-score),[5],-0.396
same,glycan array binding signal (z-score),[6],1.06
same,glycan array binding signal (z-score),[7],-0.213
same,glycan array binding signal (z-score),Man(a1-2)Man(a1-3)Man,0.44
same,glycan array binding signal (z-score),[8],-0.608
same,glycan array binding signal (z-score),[9],0.166
same,glycan array binding signal (z-score),[10],-0.407
same,glycan array binding signal (z-score),[11],-0.448
same,glycan array binding signal (z-score),[12],-0.042
same,glycan array binding signal (z-score),[13],-0.083
same,glycan array binding signal (z-score),[14],1.29
same,glycan array binding signal (z-score),[15],-0.443
same,glycan array binding signal (z-score),[16],-0.325
same,glycan array binding signal (z-score),[17],0.504
same,glycan array binding signal (z-score),[18],-0.361
same,glycan array binding signal (z-score),[19],6.47
same,glycan array binding signal (z-score),[20],-0.601
same,glycan array binding signal (z-score),[21],0.377
same,glycan array binding signal (z-score),[22],-0.719
same,glycan array binding signal (z-score),[23],-0.3
same,glycan array binding signal (z-score),[24],11.1
